# Screen size: about 310,000 compounds; about 17,000 (5.5%) were called active. Inconclusive results (about 11%) are left out. Calls follow the shape of the dose curve; as a rule, active = well fitted inhibition curve with a large enough effect; inconclusive = small, poorly fitted or top-dose-only effect, or effect the other way; inactive = no such curve, though single readings can be large or run the other way. Many of the other results were omitted from the sample, so actives are more common in it than they were.
# Target: Nuclear receptor ROR-gamma (Mus musculus) (UniProt P51450)
# Sequence (P51450 whole entry, looked up): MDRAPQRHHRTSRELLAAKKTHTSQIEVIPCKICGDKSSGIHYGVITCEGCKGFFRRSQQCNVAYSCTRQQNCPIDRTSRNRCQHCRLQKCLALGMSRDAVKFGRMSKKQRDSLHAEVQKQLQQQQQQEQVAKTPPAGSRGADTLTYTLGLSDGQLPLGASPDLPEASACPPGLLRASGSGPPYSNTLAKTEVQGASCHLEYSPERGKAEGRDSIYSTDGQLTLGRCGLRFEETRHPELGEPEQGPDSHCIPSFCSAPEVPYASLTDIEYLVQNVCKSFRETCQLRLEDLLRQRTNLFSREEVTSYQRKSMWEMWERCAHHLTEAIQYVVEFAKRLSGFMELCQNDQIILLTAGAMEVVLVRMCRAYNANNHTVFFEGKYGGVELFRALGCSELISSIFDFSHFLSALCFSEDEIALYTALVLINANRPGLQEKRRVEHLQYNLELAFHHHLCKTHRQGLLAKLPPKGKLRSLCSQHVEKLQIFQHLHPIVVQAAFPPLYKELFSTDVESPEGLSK
# Assay: qHTS for inhibitors of ROR gamma transcriptional activity; also: nearly all actives have a fitted effect of over 60% in size
# Details: Drosophila S2 Gal4-RORgamma UAS-luciferase reporter, 20 h; series mostly up to 53.6 µM; activity change, negative = inhibition: at the top concentration
# How it was run: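 In this cell-based reporter format, copper sulfate (700 uM final) drives Gal4–ROR gamma fusion expression from a metallothionein promoter in Drosophila Schneider cells; compounds preincubated 1 hr, reporter read after 20 hr at ambient temperature.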
# % is scaled to controls: 0 for no effect and ±100 for the full control effect; potency is read from the fitted curve at half-maximal effect.
SMILES,"activity change, negative = inhibition",Potency
COc1ccc(C(=O)CSc2nnc(-c3ccco3)o2)cc1,-18.6% (inactive),
COc1ccc(NC(=O)N2CCCC(C(=O)Nc3ccccc3OC)C2)cc1 (stereo unspecified),-2.34% (inactive),
O=C(Nc1cccc(NC(=O)c2ccc(Br)cc2)c1)c1ccccc1,-13.1% (inactive),
O=c1cc(-c2ccccc2)nc(N2CCCCC2)[nH]1,-5.11% (inactive),
CC(C)=CCN1CCN(Cc2cc3ccccc3[nH]2)CC1CCO (stereo unspecified),3.24% (inactive),
O=C(O)CCn1c(O)c(C=C2N=c3ccccc3=N2)sc1=S,,0.794 µM (active)
N#CC1=C(N)C(C#N)(C#N)[C@H](c2ccsc2)[C@H]2COCC=C12,,17.8 µM (active)
O=S(=O)(c1ccc(F)cc1)N1CCN=C1SCc1cccc(F)c1,0.749% (inactive),
Cc1ccc(NC(=O)CCN2C(=O)c3ccccc3C2=O)cc1C,2.87% (inactive),
CCn1c2ccc(F)cc2c2nnc(SCCN3CCOCC3)nc21,-15.5% (inactive),
COc1ccc(NC(=O)CCC(=O)Nc2nnc(C3CCCCC3)s2)cc1,-27.8% (inactive),
Cc1cccc(N(CC(=O)Nc2ccc(-c3nc4ccc(C)cc4s3)cc2)S(C)(=O)=O)c1,12.6% (inactive),
COc1cnc(-c2ccccn2)nc1Oc1ccc(C(C)(C)C)cc1,,5.62 µM (active)
COc1ccccc1NC(=S)NC(=O)C(C)C,,5.01 µM (active)
COC(=O)Cn1cc(/C=C/[N+](=O)[O-])c2ccccc21,,10 µM (active)
O=C(CCn1ccc([N+](=O)[O-])n1)Nc1nccs1,12.8% (inactive),
Cc1ccc(SCC(=O)Nc2ncc(C)s2)cc1,-25.9% (inactive),
CC(C)CCSc1ncnc2c1oc1nc3c(cc12)COC(C)(C)C3,-5.74% (inactive),
CCN1CCCC1CNC(=O)c1cc2c(=O)n(C)c3ccccc3c2n1C (stereo unspecified),,3.98 µM (active)
COc1ccccc1CNc1ncnc2ccc(-c3c(C)noc3C)cc12,,5.01 µM (active)
CN(C)CCN(Cc1ccccc1)S(=O)(=O)c1csc(C(N)=O)c1,-20.5% (inactive),
CCCC(O)(CCC)C(=O)NN(C(=O)CCl)c1cccc(C)c1,,15.8 µM (active)

SMILES,"activity change, negative = inhibition",Potency
C=CCN1C(=O)C2(OCCCO2)c2cccc(Cl)c21,8.79% (inactive),
Cc1cccc(NC(=O)c2nc(S(=O)(=O)Cc3ccccc3)ncc2Cl)c1,,7.08 µM (active)
Cc1ccc(NC(=O)c2oc(=O)c3ccccc3c2-c2ccccc2)c(C)c1,1.68% (inactive),
NS(=O)(=O)c1ccc2nc(NC(=O)CS(=O)(=O)c3ccc(F)cc3)sc2c1,12.4% (inactive),
CCc1ccc(NC(=O)CSc2nc3ccccc3c(=O)n2CCN2CCOCC2)cc1,42.2% (inactive),
O=C(NC(=S)Nc1ccc(S(=O)(=O)Nc2ncccn2)cc1)c1cccc(Br)c1,-21.7% (inactive),
C=CCn1c(CCc2ccc(OC(C)C)cc2)n[nH]c1=S,1.5% (inactive),
Cc1c(C)c2ccc(OCC(=O)N3CCN(c4cccc(Cl)c4)CC3)cc2oc1=O,0.847% (inactive),
Cc1ccc2sc(N(CCN(C)C)C(=O)/C=C/c3cccs3)nc2c1C,-30.6% (inactive),
CC1=C(C(=O)OCC2CCCCC2)C(c2ccc(F)cc2)NC(=O)N1 (stereo unspecified),44% (inactive),
CCCCN(CC)C(=O)C1CCCN(S(=O)(=O)c2cccc3nsnc23)C1 (stereo unspecified),3.5% (inactive),
C=CC[n+]1c(-c2ccc(C)cc2)csc1NNC(=O)Nc1ccccc1,,14.1 µM (active)
O=C(CN1CCN(c2ccc(F)cc2)CC1)Nc1ccccc1,-3.12% (inactive),
O=C(CCl)NNc1cccc(Cl)n1,30% (inactive),
Cc1cc(C)nc(NS(=O)(=O)c2ccc(N3C(=O)C4CCCCC4C3=O)cc2)n1 (stereo unspecified),15.9% (inactive),
O=C(CN1C(=O)S/C(=C\c2ccccc2F)C1=O)NCCCn1ccnc1,-32.2% (inactive),
CC(CN1CCC(n2nccc2NC(=O)C2CCCC2)CC1)c1ccccc1 (stereo unspecified),-26.1% (inactive),
Cc1cccc(N2CCN(C(C)C(=O)N3CCc4ccccc43)CC2)c1C (stereo unspecified),-0.135% (inactive),
C/C(=N\NC(N)=S)c1cccnc1,-8.34% (inactive),
Cc1ccc(C)c(NC(=O)CCC(=O)NNC(=O)c2cccs2)c1,10.7% (inactive),
CN(C)c1nc(NN)nc(Nc2ccc(F)cc2)n1,,7.94 µM (active)
CN(c1ccc2nc3ccccc3c(=O)n2n1)C1CCCCC1,,0.398 µM (active)

SMILES,"activity change, negative = inhibition",Potency
CCOc1ccccc1NC(=O)CCc1nnc2ccc(NCc3ccco3)nn12,0.872% (inactive),
Cc1ccc(S(=O)(=O)N2CCN(C(=O)CSc3cc(C)ccc3C)CC2)c(C)c1,,3.16 µM (active)
OC1CSc2nc3ccccc3n2C1 (stereo unspecified),2.37% (inactive),
O=c1c2ccccc2ncn1CCCCOc1ccccc1F,12.9% [at 1.91 µM] (inactive),
NS(=O)(=O)c1ccc(CCNC(=O)c2nc(CS(=O)(=O)c3ccc(Cl)cc3)no2)cc1,6.38% (inactive),
CSCc1nnc(NC(=O)c2ccc(S(=O)(=O)N3CCCCC3C)cc2)o1 (stereo unspecified),,1 µM (active)
O=C(Nc1cccc2cccnc12)c1cccc(Cl)c1,0.831% (inactive),
COc1ccc(S(=O)(=O)NC(C)C(=O)NCc2ccncc2)cc1Cl (stereo unspecified),3.71% (inactive),
CN(CC(=O)NCc1ccc(Cl)cc1)S(=O)(=O)c1cccs1,21.2% (inactive),
COc1ccc(C(=O)Nc2ccc(CN3CCOCC3)cc2)cc1,20.3% (inactive),
O=S(=O)(c1ccc(Cl)cc1)c1nc(-c2ccccc2F)oc1NCCN1CCOCC1,38.8% (inactive),
CCc1ccc(NC2Nc3cc(C)nn3S2)cc1 (stereo unspecified),,1.58 µM (active)
CC(NC(=O)c1cc2cc(Cl)ccc2oc1=N)c1ccccc1 (stereo unspecified),-1.8% (inactive),
COC(=O)Cc1ccc(Oc2ncc(C(F)(F)F)cc2Cl)cc1,-9.46% (inactive),
CCN1CC=C2C(C#N)=C(N)C(C#N)(C#N)[C@H](c3ccoc3)[C@H]2C1,-34.4% (inactive),
CCOC(=O)c1c(C)[nH]c(C)c1S(=O)(=O)NCCCc1ccco1,15% (inactive),
CN1C(=O)[C@H]2[C@@H](C3CC3)N3C(=O)CN(Cc4ccccc4)C(=O)[C@@]3(C)[C@H]2C1=O,-0.788% (inactive),
CC1CN(C(=S)Nc2ccccc2F)CC(C)O1 (stereo unspecified),13% (inactive),
COC(=O)c1ccc(COc2ccc(C#N)cc2)o1,-14.9% (inactive),
Cc1cccc(NC(=S)Nc2ccc(Br)cc2)c1,,7.08 µM (active)
Cc1cn([C@H]2CC(F)[C@@H](CO)O2)c(=O)[nH]c1=O (stereo partly specified),-17.9% (inactive),
O=C1NC(c2ccccc2)Oc2ccccc21 (stereo unspecified),4.56% (inactive),

SMILES,"activity change, negative = inhibition",Potency
CCc1ccc(-c2nn(-c3ccccc3)cc2CSC(=N)N)cc1,,11.2 µM (active)
Cc1nn(CC(=O)NCCc2ccccc2)c(=O)c2cc3occc3n12,19.9% (inactive),
O=C1c2ccccc2S(=O)(=O)N1Cc1c(F)cccc1Cl,14.6% (inactive),
Cc1cc(SCC(=O)NCCN2C(=O)CSC2=O)nc2ccccc12,,11.2 µM (active)
Cc1[nH]nc(-c2ccc(OCc3cnn(-c4ccccc4)c3)cc2O)c1Oc1ccc(Cl)cc1,,2.24 µM (active)
CC12CN(Cc3ccccc3)CC(C)(CN(Cc3ccccc3)C1)C2=NO,2.79% (inactive),
C/C(Cc1ccccc1)=N\NC(=O)CNC(=O)c1ccc2c(c1)OCCO2,4.11% (inactive),
Cc1cnc(C)c(N2CCN(C(=O)C3CCC(=O)N(CCc4cccc(F)c4)C3)CC2)n1 (stereo unspecified),1.08% (inactive),
CC1=C(C(=O)NC2CC(C)(C)Cc3c2cnn3-c2ccc(C)cc2)OCCO1 (stereo unspecified),32.5% (inactive),
CCc1cccc(NC(=O)CCCN2C(=O)C(c3ccccc3)Oc3cccnc32)c1 (stereo unspecified),18% (inactive),
COc1ccc(Oc2ncc3nc(C)c(=O)n(-c4ccccc4)c3n2)cc1,-22.3% (inactive),
Cc1cc(-c2cccs2)nc(-n2cccc2)n1,0.7% (inactive),
O=C(O)C1CC=CCC1C(=O)Nc1ccccc1C(=O)N1CCN(c2ccccc2)CC1 (stereo unspecified),3.34% (inactive),
O=C(NC(=S)NC1CCSC1=O)c1ccccc1F (stereo unspecified),-29.6% (inactive),
Cc1nc2sc(C(c3ccco3)N3CCOCC3)c(O)n2n1 (stereo unspecified),-1.57% (inactive),
Cc1nnc(NC(=O)CCCOc2ccccc2)s1,12.3% (inactive),
CN(C)C(=S)Nc1ccc(Br)cc1Cl,-7.55% (inactive),
N#Cc1ccc(C(=O)Nc2cccc3cccnc23)c(F)c1,-2.31% (inactive),
CC1CC(=S)Nc2ccccc2N1Cc1ccccc1 (stereo unspecified),,1.41 µM (active)
COCCNC(=O)C1CCN(C(=O)C2CC(=O)N(c3ccc(C)cc3)C2)CC1 (stereo unspecified),-3.92% (inactive),
CCOc1ccc(S(=O)(=O)N2CCN=C2Cc2ccccc2)cc1C,-32.3% (inactive),
CC(=O)NC(Cc1c[nH]c2ccccc12)C(=O)NCCc1ccccc1 (stereo unspecified),6.43% [at 1.91 µM] (inactive),

SMILES,"activity change, negative = inhibition",Potency
CC(Oc1ccc(Cl)cc1Cl)C(=O)/C=C/N(C)C (stereo unspecified),-4.84% (inactive),
CCOc1ccc(C)cc1S(=O)(=O)NC1CCCCCC1,1.67% (inactive),
O=C1/C(=C/c2ccc(F)cc2)SC(=S)N1CCCC(=O)N1CCCCC1CCO (stereo unspecified),1.78% (inactive),
CC(=O)N(C)c1ccc(NC(=O)Nc2cccc3ccccc23)cc1,-22.6% (inactive),
COc1ccc(N=Nc2ccc(O)c(P(=O)(c3ccccc3)c3ccccc3)c2)cc1,16% (inactive),
COc1ccc(-n2nnnc2SCC(=O)Nc2ccccc2)cc1,44.6% (inactive),
CC(C)(O)C#Cc1ccc(CN2CCC(CO)(CCc3ccccc3)CC2)cc1,1.77% (inactive),
CCC(=O)Nc1ccc(C(=O)NNC(=O)c2ccc(Cl)cc2)cc1,10% (inactive),
CCC(CCC(C)C1CCC2C3CC=C4CC(O)CC[C@@]4(C)C3CC[C@@]12C)C(C)C (stereo partly specified),9.47% (inactive),
Cc1cc(=O)oc2cc(OCC(=O)N3CCN(c4ccc(F)cc4)CC3)c(Cl)cc12,-6.12% (inactive),
Cc1ccccc1C(=O)Nc1ccccc1NC(=O)c1ccccc1C,-10.9% (inactive),
CC(=O)NCCc1ccc(S(=O)(=O)Nc2ccc(C)c(S(=O)(=O)N3CCOCC3)c2)cc1,-14.7% (inactive),
Cc1cccc(C(=O)c2cccc(C)c2)c1,3.06% (inactive),
COc1ccccc1C(=O)NC(=S)NC12CC3CC(CC(C3)C1)C2,-11% (inactive),
CN(Cc1ccccc1)C(=O)CCc1ccccc1,25.2% (inactive),
Cc1ccccc1NC(=O)Nc1ccccc1N1CCCCC1,-4.44% (inactive),
Cc1cc(C)n(CCC(=O)N2CCN(S(=O)(=O)c3ccc(C)c(C)c3)CC2)n1,-23.4% (inactive),
CCOC(=O)/C(=N\Nc1ccccc1[N+](=O)[O-])c1csc(Nc2ccccc2)n1,,11.2 µM (active)
